A selection: hits, their analogues and other compounds. The true share with any hit is near 5.8%.
ALOX12 inh – ALOX12 (human) lipoxygenase inhibition; P18054; purified 12hLO, xylenol orange hydroperoxide absorbance; Potency, µM (doses to about 108 µM), inactives show top-dose activity change, negative = inhibition, actives largely listed as inhibitors; 580,000 compounds, 1.1% hits; AID 1671190; further: on the % scale 0 is the no-effect control and ±100 the full control effect
Target sequence (P18054 whole entry, looked up): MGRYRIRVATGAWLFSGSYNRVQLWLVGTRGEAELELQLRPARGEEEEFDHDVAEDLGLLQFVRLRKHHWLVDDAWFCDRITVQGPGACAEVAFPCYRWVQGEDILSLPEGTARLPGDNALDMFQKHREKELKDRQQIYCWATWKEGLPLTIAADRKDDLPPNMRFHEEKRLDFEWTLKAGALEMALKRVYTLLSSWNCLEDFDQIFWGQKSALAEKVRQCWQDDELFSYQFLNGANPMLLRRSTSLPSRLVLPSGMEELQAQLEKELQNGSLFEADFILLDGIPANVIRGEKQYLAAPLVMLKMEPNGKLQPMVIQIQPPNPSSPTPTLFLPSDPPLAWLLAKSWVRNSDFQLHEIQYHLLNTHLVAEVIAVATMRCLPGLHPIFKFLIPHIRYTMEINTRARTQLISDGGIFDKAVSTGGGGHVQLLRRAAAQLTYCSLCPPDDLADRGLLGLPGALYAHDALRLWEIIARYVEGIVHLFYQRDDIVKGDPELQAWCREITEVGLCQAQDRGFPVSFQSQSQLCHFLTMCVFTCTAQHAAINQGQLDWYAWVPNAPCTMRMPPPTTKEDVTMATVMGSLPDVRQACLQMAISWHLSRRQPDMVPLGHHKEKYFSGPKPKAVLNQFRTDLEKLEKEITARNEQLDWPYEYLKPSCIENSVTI
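Purified human 12hLO (150 nM final) in 25 mM Hepes, 0.01% Triton X-100, pH 7.0 was preincubated 15 min at room temperature with compound. Then 40 uM arachidonic acid was added, 30 min. Hydroperoxide was read by Fe-XO absorbance ratio 573/405 nm.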
KB-V1 cytotox – kills drug-selected multidrug resistant KB-V1 cells | AID 1347076 | 400,000 compounds, 3.4% hits | KB-V1 MDR cells viability, CellTiter-Glo, 72 h | Potency, µM (titrated, usually from 46.1 µM), hits mostly cytotoxic; further: on the % scale 0 is the no-effect control and ±100 the full control effect; nearly all actives have a fitted effect of over 60% in size
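In this primary screen, KB-V1 cells overexpressing P-gp are incubated with library compounds (lowest to highest concentration) for 72 h at 37 degrees C before a luminescent ATP viability read.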
MCF10A rereplic – inducers of DNA re-replication in MCF 10A breast cells; MCF 10A DNA re-replication, Hoechst nuclear intensity, 48 h; Potency, µM (doses to about 46.1 µM), without a hit: at the highest dose activity, positive = re-replication, actives largely listed as activators; 350,000 compounds, 2.9% hits; AID 624296; further: % of control where 0% means no effect; nearly all actives have a fitted effect of over 50% in size
SW480 rerep – DNA re-replication induction in SW480 cells; AID 624297; 340,000 compounds, 1.8% hits; SW480 DNA re-replication, Hoechst DNA content imaging, 48 h; Potency, µM (doses to about 46.1 µM), for the others: top-dose re-replication activation, most hits filed as activators; further: % of control where 0% means no effect; nearly all actives have a fitted effect of over 55% in size
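DNA re-replication was detected as more nuclei of elevated Hoechst intensity after 48 hr exposure to compound (23 nL pinned per well of 250 cells).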
KB-3-1 tox – kills parental KB-3-1 adenocarcinoma cells. KB-3-1 viability, CellTiter-Glo ATP luminescence, 72 h. Potency, µM (highest dose often 46.1 µM), usual class: cytotoxic. 400,000 compounds, 1.4% hits. AID 1347075; further: on the % scale 0 is the no-effect control and ±100 the full control effect; nearly all actives have a fitted effect of over 60% in size
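Cytotoxicity in the drug-sensitive parental line KB-3-1 was scored as loss of CellTiter-Glo luminescence following 72 h incubation with compound. Values come from curve fitting of normalized concentration-response data.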
PINK1 modulator – PINK1 expression modulation; PINK1 immunofluorescence, high-content cytometry, 24 h; Potency, µM (top dose mostly 76.6 µM), for the others: at the top dose activation (PINK1 increase), usual class: activators; 410,000 compounds, 0.2% hits; active means well fitted activation curve with a large enough effect; inconclusive means small, poorly fitted or top-dose-only effect; cell line not stated here; further: % of control where 0% means no effect; nearly all actives have a fitted effect of over 65% in size
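Cells are seeded, rested 12 hours, then given compound at five concentrations or DMSO for 24 hours. After fixation, blocking and antibody staining, PINK1 amount and mitochondrial localization are scored; CCCP serves as control.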
Active calls of the source: *; i = inactive; ? = inconclusive; . = no result given; [ ] = remark or other dose. Unless noted, the call rests on the fitted dose curve; in most records, active means well fitted curve in the direction sought with a large enough effect; inconclusive means small, poorly fitted or top-dose-only effect, or another doubt; inactive means no such curve, though single readings can be large; an effect the other way counts as inactive or inconclusive. Potency means the concentration at half of the fitted maximal effect.

SMILES	ALOX12 inh	KB-V1 cytotox	MCF10A rereplic	SW480 rerep	KB-3-1 tox	PINK1 modulator
COc1ccc(-c2cc(N3CCC(NC(=O)c4cc(Cl)ccc4F)CC3)n[nH]2)cc1	48%	.	.	.	.	.
O=C(NNC1=Nc2cccc3cccc1c23)c1ccc(Br)cc1	?	i	15µM*	18µM*	?	19%
O=C(O)c1ccc2oc(C(=O)c3ccccc3)cc2c1	0%	.	.	.	.	.
Cc1nc([N+](=O)[O-])c(Br)n1Cc1ccccc1	211%	?	?	28%	?	11%
CCOC(=O)c1cn(C)nc1S(=O)(=O)N1CCOCC1	11µM*	.	.	.	.	.
CCCCn1c(=N)n(CCOc2ccc(C)cc2)c2ccccc21	-19%	?	?	18µM*	?	-1%
Cc1ccc(S(=O)(=O)N2c3ccccc3CC2C)cc1 (centres undefined)	-4%	i	?	?	i	4%
COc1ccc(NC(=O)[C@H](COCc2ccccc2)NC(=O)OC(C)(C)C)cc1	-21%	5.2µM*	5%	10%	i	-1%
O=[N+]([O-])c1cc(Cl)cc2cccnc12	-8%	.	.	.	.	.
CCc1ccc(NC(=O)COc2ccc(/C=C(/C#N)c3nc4ccccc4[nH]3)cc2OC)cc1	-23%	?	?	?	1.5µM*	0%
CCn1c(C)cc2c(c1=O)C(c1ccccc1)C(C(=O)OC)=C(N)O2 (centres undefined)	?	i	16µM*	1%	i	-3%[38.3 µM]
CONC(=O)CC1Sc2ccc(Cl)cc2NC1=O (centres undefined)	20%	.	.	.	.	.
Cc1ccc(Cn2nc(C)c(NC(=O)CCCn3nc([N+](=O)[O-])c(Cl)c3C)c2C)cc1	-4%	?	4%	-11%	i	8%
CCn1c2ccc(F)cc2c2nnc(NN)nc21	-3%	i	20%	?	i	8%
CCN(CC)c1ccc(NC(=O)c2cnccn2)cc1S(=O)(=O)Nc1ccc(OC)cc1	-19%	4.1µM*	?	?	?	8%
Cc1cc(C)n2c(SC/C(O)=C(\C#N)c3nc4ccccc4[nH]3)nnc2n1	-6%	i	2%	?	i	0%
COc1ccc(C=NNc2ccc([N+](=O)[O-])cc2S(=O)(=O)Nc2ccccc2C(=O)O)cc1OC	?	i	18µM*	-3%	i	-1%
CCc1cc(C(c2ccc(F)cc2)N2CCN(CC)CC2)c(NC(=O)c2ccco2)s1 (centres undefined)	10µM*	.	.	.	.	.
Cc1cc(C)c2nc(NC(=O)c3ccc(S(=O)(=O)N4CCCC4)cc3)sc2c1	?	i	.	.	i	-4%
COC(=O)c1ccccc1NC(=O)CSc1nc(C)cc(C)n1	16%	i	6%	-7%	i	2%
COc1cc(NC2=Nc3cccc4cccc2c34)cc(OC)c1OC	-20%	2.6µM*	?	?	i	16%
Clc1ccc(-n2ncc3c(NC4CCCCCC4)ncnc32)cc1	-6%	.	.	.	.	.
CC(C)c1ccc(C(=O)NCCCNC(=O)c2cc3ccccc3[nH]2)cc1	-7%	.	.	.	.	.
Cc1ccc(C(C)C)cc1OCCCCN1CCCC1	?	21µM*	?	12%	i	5%
CCc1ccccc1NC(=O)Cn1c(-c2nonc2N)nc2ccccc21	-26%	.	.	.	.	3%
SMILES	ALOX12 inh	KB-V1 cytotox	MCF10A rereplic	SW480 rerep	KB-3-1 tox	PINK1 modulator
CC(/C=N/n1c(-c2ccccn2)n[nH]c1=S)=C\c1ccccc1	?	i	8%	-3%	?	2%
CC(C)N1C(=O)CC(Nc2ccc(N3CCOCC3)cc2)C1=O (centres undefined)	-29%	i	9%	-12%	i	0%
COC(=O)CC1C(=O)NCCN1S(=O)(=O)c1ccc(Cl)cc1C(F)(F)F (centres undefined)	19%	.	.	.	.	.
C/C(=N\OCC(=O)NC12CC3CC(CC(C3)C1)C2)c1cc2ccccc2o1	-13%	i	21µM*	?	i	?
CCN1CCN(CCNC(=O)C2CCCN(c3nc4cccnc4s3)C2)CC1 (centres undefined)	1%	.	.	.	.	.
CCCC/C(C)=N/NC(=S)Nc1ccccc1	6.3µM*	.	.	.	.	.
CCCCOc1ccc(C(=O)Nc2ccc3oc(=O)ccc3c2)cc1	3%	.	.	.	.	.
O=C(CCc1c[nH]c2ccccc12)OCC(=O)N1CCCC1=O	-30%	.	.	.	.	.
CC(=O)Nc1ccc(S(=O)(=O)N2CCSc3ccccc32)cc1	-16%	i	6.5µM*	3.7µM*	5.8µM*	2%
CCOC(=O)C1CCCN(C(=O)c2ccc3nc(-c4cccc(OC)c4)oc3c2)C1 (centres undefined)	500%	i	?	16µM*	5.8µM*	5%
Cc1ccc(-n2nnc(-c3nccs3)n2)cc1	-21%	i	7%	-8%	i	1%
COc1nc(-c2ccccc2)cc(-c2ccc(OC)c(OC)c2)n1	-20%	8.2µM*	?	?	i	-3%[38.3 µM]
c1ccc(OCCCN2CCC(c3nc4ccccc4s3)CC2)cc1	0.71µM*	.	.	.	.	.
CCOCCCn1c(SCC(=O)/C(C#N)=C(\C)N)nc2ccccc2c1=O	-1%	8.2µM*	-7%	-8%	i	1%
C/C(=N\NC(=O)c1cccc(F)c1)c1ccc(Br)s1	24%	?	?	9.2µM*	i	?
COc1ccccc1N=Cc1c(C)c(C#N)c2[nH]c3ccccc3n2c1=O	1%	i	?	-2%	i	8%
COc1ccccc1NS(=O)(=O)c1cc(NC(=O)CNC(=O)c2cc(C)cc(C)c2)ccc1C	-11%	18µM*	6%	?	i	-1%
N#Cc1cccc(CNS(=O)(=O)Cc2ccccc2)c1	14%	.	.	.	.	.
COc1ccc(CC(=O)Nc2ccccc2C(=O)N2CCOCC2)cc1OC	15%	i	-11%	0.58µM*	i	0%
O=C(O)c1ccc(NC2(C(=O)O)CCCC2)cc1	14µM*	i	-7%	-4%	i	-3%
CCCCC1=CC2=CC(=O)C(C)(OC(=O)c3cccs3)C(=O)C2=CO1 (centres undefined)	28µM*	i	-1%	-6%[9.22 µM]	i	2%
O=C1C=C(Nc2ccccc2C(F)(F)F)CCC1	-23%	.	.	.	.	.
Cc1ccc(C)c(CSc2nnc(-c3cccnc3)o2)c1	20%	18µM*	23%	1%	i	-3%[38.3 µM]
COc1cccc(CNC(=O)c2ccc(S(=O)(=O)N3CCc4ccccc4C3)cc2)c1	6%	.	.	.	.	.

From PubChem BioAssay
